In PubChem BioAssay AID1135 (Sanford-Burnham Center for Chemical Genomics, 2008):
The whole screen tested about 200,000 compounds, of which about 65 (0.03%) were called active.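 The calls were made as follows: active = over 50% inhibition of tissue-nonspecific alkaline phosphatase at 20 µM in the single-dose screen; inactive = the rest.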 The full list was thinned out, with actives kept by preference.

Molecular target: Alkaline phosphatase, tissue-nonspecific isozyme (Homo sapiens) (UniProt P05186)
Test: human TNAP enzyme inhibitors, primary screen, biochemical, luminescent, high phosphate acceptor level, uHTS (AID 1135);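 also: plate controls were DMSO wells for no effect and EDTA-quenched wells as full inhibition for full effect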
Conditions: purified TNAP, CDP-star luminescence, 1 M DEA; at 20 µM; stronger effect = higher value

Chain of Alkaline phosphatase, tissue-nonspecific isozyme (Homo sapiens) (P05186 whole entry, looked up): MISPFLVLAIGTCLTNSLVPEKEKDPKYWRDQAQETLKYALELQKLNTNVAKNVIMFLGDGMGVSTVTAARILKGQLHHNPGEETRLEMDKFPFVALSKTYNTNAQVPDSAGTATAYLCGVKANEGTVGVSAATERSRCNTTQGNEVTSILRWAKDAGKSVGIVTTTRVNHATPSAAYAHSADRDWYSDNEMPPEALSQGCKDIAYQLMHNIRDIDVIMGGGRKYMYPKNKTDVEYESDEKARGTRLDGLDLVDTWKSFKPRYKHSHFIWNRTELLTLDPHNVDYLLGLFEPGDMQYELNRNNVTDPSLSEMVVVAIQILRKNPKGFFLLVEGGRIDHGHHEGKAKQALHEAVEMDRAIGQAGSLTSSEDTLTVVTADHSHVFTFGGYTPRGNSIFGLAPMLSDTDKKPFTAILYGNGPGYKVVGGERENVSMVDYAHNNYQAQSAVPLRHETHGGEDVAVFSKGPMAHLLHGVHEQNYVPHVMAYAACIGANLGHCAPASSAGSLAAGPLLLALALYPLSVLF

inhibition, inactive:
CC(=O)Nc1ccc(NC(=O)C(C)OC(=O)c2ccccc2C(=O)c2ccc(Cl)c([N+](=O)[O-])c2)cc1 (stereo not given) 0.3%
C/C(=N\NC(=S)NC(C)C)c1ccc(C(C)(C)C)cc1 0.4%
COc1ccc(CCc2nnc(CCC(=O)NCc3cnn(-c4ccccc4C)c3)o2)cc1 1.5%
CCOC(=O)c1c(NC(=O)C2CC=CCC2C(=O)O)sc(C)c1CC (stereo not given) 2%
C/C(=N\NC(=O)c1ccc(NS(=O)(=O)c2cccs2)cc1)c1ccc2ccccc2c1 -2.7%
CC(C)c1nc2sc3c(c2c(=O)n1N)CC(C)(C)OC3 -1.5%
COc1cccc(OC)c1C(=O)OCC(=O)/C(C#N)=C(\C)N 0.2%
CC(C)(C)n1nc2c(c1NC(=O)c1cc3ccccc3o1)CSC2 -7.4%
O=C(CN1C(=O)/C(=C/c2ccccc2F)Sc2ccccc21)NCc1cccnc1 -4.7%
O=C(COC(=O)[C@H](Cc1ccccc1)NC(=O)c1cccs1)Nc1cc(F)ccc1F -1.2%
O=C(Nc1cccnc1)c1cc2cc(Br)ccc2oc1=O -1.6%
O=C(NNc1c2ccccc2nc2ccccc12)c1cc2ccccc2cc1O 26.1%
CC(=O)Nc1sc2c(c1C(c1cccc(F)c1)N1CCN(CCO)CC1)CCCC2 (stereo not given) -3.5%
CC(=O)Nc1ccc(Nc2c3ccccc3nc3ccccc23)cc1 2.2%
Cc1ccc(NC(=O)CSCC(=O)NC2CCCCC2)cc1 -0.6%
CCCn1nc(C(=O)Nc2ccc3nc(C)sc3c2)c2ccccc2c1=O 0%
O=C(NNc1cc(Cl)ccc1Cl)c1cccnc1Cl -3.3%
COc1cccc(NC(=S)N(Cc2ccc(C)cc2)Cc2ccccn2)c1 -3.4%
Cc1nc2ccccc2nc(C)c1=NOCc1ccc(Cl)cc1Cl -3.2%
CCOC(=O)c1ccccc1N1C(=O)C2Sc3[nH]c(=O)sc3C(/C=C/c3ccccc3)C2C1=O (stereo not given) 4.9%
O=C(Nc1ccc2c(c1)OCO2)c1sc2cc(Cl)ccc2c1Cl 0.3%
CCC(C)NC(=O)c1nn(C)c(=O)c2ccccc12 (stereo not given) -4.5%
COCCn1c(=NC(=O)c2ccccc2[N+](=O)[O-])sc2cc(S(C)(=O)=O)ccc21 3.3%
COc1ccc(NS(=O)(=O)c2cc(NC(=O)C3CCCCC3)ccc2N2CCOCC2)cc1 0.1%
O=C(NCc1ccncc1)NC12CC3CC(CC(C3)C1)C2 2.3%
